The text below walks through data of ChEMBL document CHEMBL3988442, “University of Dundee, Small-Polar-MMV Screening Library” (2021).

The first experiment deals with Trypanosoma cruzi. The experiment in a line: Trypanosoma cruzi phosphomannomutase and mannose-1-phosphate guanylyltransferase assay. In kind it is functional. Also on record: scale not given: direction of the effect not stated beside the values. The following applies: 10 µM.
Turning to `Cc1cnc(CN2CCCC(c3cc(C(N)=O)[nH]n3)C2)cn1` (stereo not drawn), the Percent Effect was -3.01%.
Same read-out and setting: for `Cc1cnn(CC2CCCN2C(=O)c2cccnc2N(C)C)c1` (stereo not drawn) the value was 1.42%; for `CC(C)c1nc(C2CCCN(C(=O)c3ccnc(N(C)C)c3)C2)no1` (stereo not drawn), -3.62%.
Still for that read-out and setting: for `CC(NC(=O)NCc1cccc(Cl)c1)(C(=O)O)c1ccco1` (stereo not drawn) the value was 5.32%.

For a further experiment, the target named is T1, Arginase-2, mitochondrial (Homo sapiens) (UniProt P78540).
T1 sequence (whole entry): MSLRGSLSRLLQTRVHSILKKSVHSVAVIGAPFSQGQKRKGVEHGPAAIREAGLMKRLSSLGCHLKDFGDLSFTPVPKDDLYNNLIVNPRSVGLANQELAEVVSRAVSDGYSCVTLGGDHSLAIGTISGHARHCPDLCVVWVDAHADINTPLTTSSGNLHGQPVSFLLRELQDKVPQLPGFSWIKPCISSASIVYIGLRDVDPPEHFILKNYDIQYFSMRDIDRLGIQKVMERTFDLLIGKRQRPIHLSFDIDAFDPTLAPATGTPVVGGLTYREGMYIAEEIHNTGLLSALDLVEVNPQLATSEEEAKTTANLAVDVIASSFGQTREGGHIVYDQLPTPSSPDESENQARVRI
The experiment in a line: in vitro enzyme assay to detect the production of urea directly proportional to the activity of Arginase II. Format: functional. Also on record: scale not given: in the data most compounds retested in dose-response had high values. The following applies: 30 µM.
Turning to `Cc1nn(C)c2c(=O)n(C(C)C)c(NCCc3ccccc3)nc12`, the Percent Effect worked out at 8.11%.
Turning to `CNC(=O)CCNC(=O)c1cc(Br)c2c(c1)OCCO2`, the Percent Effect is -10.3%.
On the same count and under the same terms, for `CCC(C(=O)NCc1ccccn1)N(c1cccc(C)c1)S(C)(=O)=O` (stereo not drawn) the value was 9.19%; for `COc1ccc(OCC(O)CN2CCN(c3nccs3)CC2)cc1` (stereo not drawn), -8.11%; for `CCC(C(=O)NCc1ccncc1)N(c1ccccc1)S(C)(=O)=O` (stereo not drawn), 5.95%.
`CCS(=O)(=O)CC(=O)N1CCCC1c1noc(C2CC2)n1` (stereo not drawn): the Percent Effect is 2.7%.
The same measure, in the same setting: for `COCc1ccc(C(=O)N(CCC#N)Cc2ccccn2)cc1` the value was 0.54%; for `CC(=O)NCCNC(=O)c1cc(Br)c2c(c1)OCCO2`, 4.87%; for `CCCNC(=O)c1cc(Br)c2c(c1)OCCO2`, 5.95%.
Same read-out and setting: the figure for `CN(Cc1ccco1)[C@@H]1CN(Cc2cnn(C)c2)[C@@H]2CCCO[C@H]12` is 2.7%; for `Cc1noc(CNC(=O)N2CCN(c3nc(C)c(C)s3)CC2)n1` it is 5.95%; for `O=C(Cn1nc2c(cc1=O)CCCC2)NC(C(=O)O)c1ccccc1` (stereo not drawn) it is -2.7%.
`Cc1nn(CCO)c(C)c1CNC1CCOc2ccccc21` (stereo not drawn): the Percent Effect is -9.19%.
Same read-out and setting: the figure for `CN(C)c1ncccc1CN1CCOC(C(=O)Nc2ccccc2)C1` (stereo not drawn) is 1.62%; for `CNC(=O)[C@H]1C[C@@H]2CN(C(=O)c3occc3C)C[C@@H]2N1S(C)(=O)=O` it is 2.7%.
Same read-out and setting: for `CCn1c(NCc2cccnc2)nc2c(C)nn(C)c2c1=O` the value was 3.78%.
On the same count and under the same terms, for `O=C(NCC1CC1)[C@@H]1CCO[C@@H]2CCN(CCc3ccccc3)C[C@H]21` the value was 1.62%; for `CC1=Nc2c(c(=O)[nH]n2C2CCCC2)C(c2ccc(O)cc2)S1` (stereo not drawn), 5.95%; for `COc1ccc2c(c1)OCC(CNC(=O)c1cnc(O)cn1)C2` (stereo not drawn), 10.3%.
Turning to `CC[C@@H](NC(C)=O)C(=O)NCc1cccnc1Oc1ccccc1OC`, the Percent Effect came out at 4.87%.
As for `O=C(O)C(c1ccc(Cl)c(F)c1)N1CCN(Cc2ccccn2)CC1` (stereo not drawn), the Percent Effect worked out at 5.95%.
On the same count and under the same terms, the figure for `CC(C)N(C)C(=O)c1coc(CN2CCN(c3ccccc3F)CC2)n1` is 7.03%; for `CCC(C(=O)NCc1ccncc1)N(c1cccc(Cl)c1)S(C)(=O)=O` (stereo not drawn) it is -13.5%; for `CC(C)(C)n1cc(NC(=O)C2CN(Cc3ccccc3)CCO2)cn1` (stereo not drawn) it is 0.54%.
The same measure, in the same setting: for `CN(Cc1ccncc1)C1CC2(CCN(Cc3ccccn3)CC2)C1` the value was 5.95%; for `CC(C)CN1CCC(NC(=O)c2ccc(F)cc2Cl)CC1`, 5.95%.
Turning to `O=C(COC1CCCC1)N1CCCC1c1noc(C2CC2)n1` (stereo not drawn), the Percent Effect was determined as 5.95%.
In the case of `COc1ccc2c(c1)OCC(CNC(=O)c1cnc(NC(C)C)nc1)C2` (stereo not drawn), the Percent Effect amounted to 2.7%.
Same read-out and setting: for `N#Cc1ccc(OCC(O)CN2CCN(c3nccs3)CC2)cc1` (stereo not drawn) the value was 5.95%; for `Cc1ncsc1C(=O)N1CCCC(c2nccn2Cc2cscn2)C1` (stereo not drawn), 10.3%.
On the same count and under the same terms, for `Cc1nn(CCO)c(C)c1CNC1CCc2c(F)cccc21` (stereo not drawn) the value was 5.95%; for `CC1=Nc2c(c(=O)[nH]n2C2CCCC2)C(c2ccc(C(=O)O)cc2)S1` (stereo not drawn), 7.03%.
Still for that read-out and setting: for `Cn1cc(CC2CCN(C(=O)NCc3csc(C4CC4)n3)C2)cn1` (stereo not drawn) the value was 7.03%.
With `Cc1ccc2c(c1)CCC2NCc1c(C)nn(CCO)c1C` (stereo not drawn), the Percent Effect came to 3.78%.
On the same count and under the same terms, for `CCOCCCNC(=O)c1cc(Br)c2c(c1)OCCO2` the value was 0.54%.

A further experiment is filed under the species Homo sapiens. The experiment in a line: To identify inhibition of the IFN signalling (Jak-Stat) pathway via expression of an eGFP reporter gene under the control of an IFN-stimulated response element (ISRE) containing MxA promoter. In kind it is functional. Also on record: scale not given: direction of the effect not stated beside the values. As to conditions: 30 µM.
In the case of `Cc1cnc(CN2CCCC(c3cc(C(N)=O)[nH]n3)C2)cn1` (stereo not drawn), the Percent Effect was 6.6%.
For the molecule `Cc1cnn(CC2CCCN2C(=O)c2cccnc2N(C)C)c1` (stereo not drawn), the Percent Effect was -17.9%.
On the same count and under the same terms, the figure for `CC(C)c1nc(C2CCCN(C(=O)c3ccnc(N(C)C)c3)C2)no1` (stereo not drawn) is 26.1%; for `CC(NC(=O)NCc1cccc(Cl)c1)(C(=O)O)c1ccco1` (stereo not drawn) it is -2.55%.
